Compounds without any hit were thinned out: in the full panel of roughly 83,000, 20% have a hit.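 How to read the values: 0–100, growth inhibition (40 = 60% inhibited); 0, no net growth; -100 to 0, cell death (-40 = 40% of starting cells died; -100 = all dead).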 A number with no mark means an inactive call. Calls of active or inactive are those of the source. Rule for the calls: active = growth percent below 10; inactive = the rest.

For the experiment, the system named is 786-0 renal. Put plainly: NCI-60 one-dose screen, 48 h (100 = growth as untreated, 0 = no growth, -100 = all killed). The conditions noted are these: 10 µM unless noted.
On to `Cc1ccc2c(c1)C(=O)/C(=C/c1ncc([N+](=O)[O-])n1C)O2`, for which the growth is 2.46% (active).
Take `CCCc1nn(C)c2c(=O)[nH]c(-c3cc(S(=O)(=O)N4CCN(C)CC4)ccc3OCC)nc12`: the growth is 98.5%.
The value for `Cc1ccc(NC(=O)Nc2ccc(-c3cccnc3)cc2N2CCC(CO)CC2)cc1` was -8.69% (active); that for `O=C(Nc1cccc([N+](=O)[O-])c1)c1cccc(C(=O)Nc2cccc([N+](=O)[O-])c2)c1` was 73.9%.
For `O=C(Nc1nc(-c2ccccc2)cs1)c1cc(O)c(O)c(O)c1`, the growth was 41.6%.
For the compound `CC(C)(C)c1ccc(C(O)CCCN2CCC(C(O)(c3ccccc3)c3ccccc3)CC2)cc1` (configuration not stated), the growth is -97.4% (active).
The value for `Cc1cc(=O)n2n1-c1ccc(Cl)cc1NC(=O)C2` was 108%; that for `CC(=O)NC1(C(=O)O)CCCC1` was 110%; that for `Nc1nc(N)c([N+](=O)[O-])c(=O)[nH]1` was 110%.
The value for `COc1ccc2nc(NC(=O)c3cc(-c4ccc(F)cc4)n4nc(-c5ccccc5)cc4n3)sc2c1` was 90.8%; that for `Cc1ccc2c(c1)O/C(=C\c1ccc([N+](=O)[O-])o1)C2=O` was 5.37% (active).
As for `CCOC(=O)c1c2c(c(C)n1Cc1ccc(OC)cc1)-c1nc(N)ncc1CC2`, the figure is 98.5%; as for `COc1cc2c(-c3nc4cc(Cl)c(F)cc4s3)cc(=O)oc2c(C)c1OC`, -70.2% (active); as for `COc1cc(C(=O)/C=C/c2cccnc2Nc2ccccc2)cc(OC)c1OC`, -83.1% (active).
In the case of `O=C(C(Br)Br)C(Br)C(Br)c1ccccc1` (configuration not stated), the growth is 107%.
As for `CC/C=C\C=C/C(=O)N/C=C/CC1Cc2cccc(O)c2C(=O)O1` (configuration not stated), the figure is 81.5%.
Turning to `c1ccc2cc(C[n+]3ccn(CCCCCCCn4cc[n+](Cc5ccc6ccccc6c5)c4)c3)ccc2c1`, the growth is 95.8%.
On to `Nc1ccc2c3c(cccc13)-c1ccccc1-2`, for which the growth was 68.4%.
As for `Clc1ccc([C@@H]2C[C@@H]3Cc4cc(Br)c5ccccc5c4N2O3)c(Cl)c1`, the growth was 95%.
For the compound `Cc1nn(-c2ccc(Br)cc2)c2nc3c(nc12)C(=O)C(=O)c1ccccc1-3`, the growth was 102%.
The value for `COc1ccc(OC)c2c1[nH]c(=O)c1c3ccccc3cn21` was -86.3% (active).
Consider `O=C(NCCCO)c1cc(Cl)ccc1O`, for which the growth was 49.5%.
Turning to `COc1ccc(C2=NN(C(C)=O)C(c3cc(OC)c(OC)c(OC)c3)C2)cc1` (configuration not stated), the growth is 108%.
As for `CC(=O)O[C@H]1C(=O)[C@@]2(C)C([C@H](OC(=O)c3ccccc3)[C@]3(O)C[C@H](OC(=O)[C@H](O)[C@@H](NC(=O)c4ccccc4)c4ccccc4)C(C)=C1C3(C)C)[C@]1(OC(C)=O)CO[C@@H]1C[C@@H]2O` (some centres not stated), the figure is 17.6%; as for `O=C(Nc1nc(-c2ccc(Cl)cc2)cs1)c1cc(O)c(O)c(O)c1`, 11.5%; as for `CCCCN(CCCC)CCCOC(=O)c1ccc(N)cc1`, 95.4%.
In the case of `CCCCCCCCCCC[C@@H](C[C@H]1OC(=O)[C@H]1CCCCCC)OC(=O)[C@@H](CC(C)C)NC=O`, the growth was 44.8%.
As for `O=C1Nc2ccccc2C12Nc1cc(Cl)ccc1S2` (configuration not stated), the figure is 98.4%; as for `CCOc1cc(C(C)(C)C)ccc1C1=N[C@H](c2ccc(Cl)cc2)[C@H](c2ccc(Cl)cc2)N1C(=O)N1CCN(CC#Cc2cccc3c2CN([C@@H]2CCC(=O)NC2=O)C3=O)CC1`, 43.8%; as for `CN(CCOc1ccc(CC2SC(=O)NC2=O)cc1)c1ccccn1` (configuration not stated), 108%.
The value for `C[C@]12CC[C@@H]3c4ccc(O)cc4CC[C@H]3[C@@H]1CC[C@@H]2NS(=O)(=O)c1cccc(Br)c1` was 70.3%.
The value for `Clc1cc(Cl)c(OCC#CI)cc1Cl` was 98.9%.
`O=C(Nc1cccc(C(F)(F)F)c1)Nc1ccc(OCc2nnc(-c3ccc(Cl)cc3)o2)c(F)c1`: the growth was 84.2%.
The value for `CCCn1cnc2c1c(=O)n(CCCCC(C)=O)c(=O)n2C` was 104%.
As for `N=c1ccn2c(n1)O[C@@H]1[C@@H](O)[C@H](CO)O[C@@H]12`, the figure is 31.1%.
With `CCCCCCCCCCCCCCCCCc1nccn1CCO`, the growth was 62.3%.
As for `Nc1ccc(C2=Nc3cccc4cccc(c34)S2)cc1`, the figure is 121%.

The values are drawn from PubChem BioAssay (NCI).
